PubChem BioAssay AID2316 (Broad Institute, 2010)
The campaign covered roughly 29,000 compounds. Fewer than 10 were called active. No rule for the calls is given here. A selection follows.

Assay: reversal of PD-1 mediated T-cell inhibition, primary screen, luminescence, primary human CD4 T cells, PD-L1 beads (AID 2316);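 also: 0% = median vehicle wells and 100% = positive control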
Details: CellTiter-Glo 96 h, hits give high values

Compound	activation
C[C@@H]1CCCCO[C@H](CN(C)S(=O)(=O)c2cccs2)[C@@H](C)CN([C@H](C)CO)C(=O)c2cc(NC(=O)Nc3ccccc3)ccc2O1	-1.94% (inactive)
COc1ccc(NC(=O)Nc2ccc3c(c2)CC(=O)N([C@@H](C)CO)C[C@H](C)[C@@H](CN(C)Cc2ccc4c(c2)OCO4)O3)cc1	0.816% (inactive)
COc1ccc(S(=O)(=O)Nc2ccc3c(c2)C(=O)N([C@H](C)CO)C[C@H](C)[C@@H](CN(C)S(C)(=O)=O)OCCCC[C@@H](C)O3)cc1	0.638% (inactive)
C[C@@H]1CN([C@@H](C)CO)C(=O)c2cc(NC(=O)Nc3ccccc3)ccc2O[C@@H]1CN(C)Cc1ccccc1	1.95% (inactive)
C[C@@H]1CN([C@H](C)CO)C(=O)c2cc(NS(=O)(=O)c3ccccc3)ccc2O[C@H]1CN(C)C(=O)Nc1ccc2c(c1)OCO2	1.11% (inactive)
COc1ccc(N(Cc2cc3ccccc3[nH]c2=O)C(=O)c2cccc(OC)c2)cc1	1.92% (inactive)
C[C@H]1CN([C@@H](C)CO)C(=O)c2cccc(NC(=O)c3cnccn3)c2O[C@@H]1CN(C)Cc1ccc(Oc2ccccc2)cc1	-2.26% (inactive)
Cc1ccc(C23CC4CC(CC(CN)(C4)C2)C3)cc1C	-7.62% (inactive)
O=C(Nc1ccccc1)C(=S)Nc1ccccc1	-0.0947% (inactive)
Cc1noc(C)c1NC(=O)N(C)C[C@@H]1Oc2ccc(NC(=O)Nc3ccc(F)cc3)cc2C(=O)N([C@H](C)CO)C[C@@H]1C	-0.0779% (inactive)
CN1CCN(S(=O)(=O)c2ccc(NC(=O)C3CC=CCC3C(=O)O)cc2)CC1 (stereo not given)	1.99% (inactive)
Cc1cc(C)c(NC(=O)CSc2nnc(-c3ccccc3)n2-c2ccc(F)cc2)c(C)c1	1.56% (inactive)
COc1ccc(NC(=O)c2ccc(OCC(=O)Nc3ccccc3F)cc2)cc1Cl	0.553% (inactive)
COc1ccc(NC(=O)N(C)C[C@@H]2Oc3ccc(NC(=O)Nc4ccccc4)cc3CC(=O)N([C@H](C)CO)C[C@@H]2C)cc1	-0.196% (inactive)
CCOC(=O)CCSc1nnc2c3ccccc3n(C)c2n1	-0.845% (inactive)
Cc1noc(C)c1NC(=O)Nc1ccc2c(c1)C(=O)N([C@H](C)CO)C[C@@H](C)[C@@H](CN(C)C(=O)NC(C)C)O2	0.338% (inactive)
O=C(CSc1nnc(-c2ccccc2)n1-c1ccc(Cl)cc1)Nc1ccc(Cl)cc1	-11.8% (inactive)
CCc1cc(C)cc(OCC(O)Cn2cnc3ccccc32)c1 (stereo not given)	-5.01% (inactive)
CN1CCN(C(=O)CCc2nc(-c3ccc(Cl)cc3)no2)CC1	-0.127% (inactive)
O=C(CSc1nnc2ccc3ccccc3n12)Nc1ccc2c(c1)OCCO2	0.368% (inactive)
c1ccc(Nc2ncnc3sc(-c4ccccc4)cc23)cc1	-0.968% (inactive)
CCCC(=O)Nc1ncnc2c1ncn2[C@@H]1O[C@@H]2OP(=O)(O)OC[C@H]2[C@H]1OC(=O)CCC	4.46% (inactive)
CCOc1ccc2nc(Nc3nc(C)c(Cc4ccc(C)cc4)c(=O)[nH]3)nc(C)c2c1	-0.875% (inactive)
COc1ccc(C(=O)CSc2nnc(-c3cccc(C)c3)n2-c2ccccc2)cc1	1.1% (inactive)

Compound	activation
Cc1ccc(S(=O)(=O)N(C)C[C@@H]2Oc3c(NC(=O)C4CC4)cccc3C(=O)N([C@H](C)CO)C[C@H]2C)cc1	1.35% (inactive)
O=C(Nc1cccs1)N1CCN(C(=O)C2CCCO2)CC1 (stereo not given)	-0.0221% (inactive)
Cc1ccc(NC(=O)CSc2nnc(C)n2-c2ccc(F)cc2)cc1Cl	0.0225% (inactive)
COc1ccc(S(=O)(=O)Nc2cccc3c2O[C@@H](CN(C)C(=O)Nc2ccccc2)[C@@H](C)CN([C@@H](C)CO)C3=O)cc1	-2.12% (inactive)
C[C@@H]1CN([C@@H](C)CO)C(=O)c2cc(NS(C)(=O)=O)ccc2O[C@@H]1CN(C)C(=O)Nc1ccc(F)cc1	2.2% (inactive)
O=C1c2ccccc2S(=O)c2ccccc2S(=O)(=O)N1Cc1ccccc1 (stereo not given)	-5.99% (inactive)
Cc1ccc(Cl)cc1NC(=O)CN(c1cccc(Cl)c1C)S(C)(=O)=O	-5.55% (inactive)
CS(=O)(=O)N(CC(=O)Nc1ccc2ccccc2c1)c1cc(Cl)c(Cl)cc1Cl	1.79% (inactive)
COc1ccc(S(=O)(=O)N(C)C[C@H]2Oc3ccc(NS(=O)(=O)c4ccc(F)cc4)cc3C(=O)N([C@H](C)CO)C[C@H]2C)cc1	1.51% (inactive)
COc1ccc(NC(=O)Nc2ccc3c(c2)C(=O)N([C@H](C)CO)C[C@@H](C)[C@H](CN(C)Cc2ccccc2)O3)cc1	-0.421% (inactive)
C[C@H]1CN([C@@H](C)CO)C(=O)c2cc(NS(C)(=O)=O)ccc2O[C@H]1CN(C)C(=O)Nc1ccc(C(F)(F)F)cc1	0.226% (inactive)
O=C(NCc1ccccn1)C1CC(c2cccc(Br)c2)=NO1 (stereo not given)	1.86% (inactive)
C[C@H](CO)N1C[C@H](C)[C@@H](CN(C)S(C)(=O)=O)Oc2c(NC(=O)c3ccc(-c4nccs4)cc3)cccc2C1=O	0.392% (inactive)
COc1ccc(C(=O)CSc2nc3ccc(OC)cc3[nH]2)cc1	0.352% (inactive)
Cc1noc(C)c1NC(=O)Nc1ccc2c(c1)C(=O)N([C@@H](C)CO)C[C@H](C)[C@H](CN(C)CC1CCCCC1)O2	1.03% (inactive)
C[C@@H]1CN([C@H](C)CO)C(=O)Cc2cc(NS(=O)(=O)c3ccc(F)cc3)ccc2O[C@H]1CN(C)C	2.25% (inactive)
CS(=O)(=O)N(CC(=O)Nc1cc(Cl)ccc1Cl)c1ccc(Oc2ccccc2)cc1	0.0184% (inactive)
Cc1ccc(S(=O)(=O)Nc2ccc3c(c2)C(=O)N([C@H](C)CO)C[C@H](C)[C@H](CN(C)Cc2ccc(C(=O)Nc4ccccc4N)cc2)OCCCC[C@@H](C)O3)cc1	-0.831% (inactive)
O=C(Nc1ccccc1Cl)c1ccccc1S(=O)(=O)c1ccccc1[N+](=O)[O-]	1.95% (inactive)
CS(=O)(=NS(=O)(=O)c1ccc(OC(F)(F)F)cc1)c1ccc(Cl)cc1 (stereo not given)	0.43% (inactive)
O=C1OC(c2ccc(-c3ccccc3)cc2)=N/C1=C\c1ccco1	1.56% (inactive)
C/C=C/c1ccc(OCCCSc2nc(C)cc(=O)[nH]2)c(OC)c1	2.94% (inactive)
C[C@H]1CN([C@@H](C)CO)C(=O)Cc2cc(NC(=O)Nc3ccc4c(c3)OCO4)ccc2O[C@H]1CN(C)Cc1ccc(C(=O)Nc2ccccc2N)cc1	-2.39% (inactive)
C[C@@H]1CCCCO[C@@H](CN(C)C(=O)C2CCCCC2)[C@@H](C)CN([C@H](C)CO)C(=O)c2cc(NC(=O)c3ccccc3)ccc2O1	-1.83% (inactive)

Compound	activation
N#Cc1cc2c(nc1SCC(=O)Nc1ccccc1C(F)(F)F)CCCCC2	1.79% (inactive)
Cc1noc(C)c1NC(=O)Nc1cccc2c1O[C@@H](CN(C)C(=O)Nc1ccc(C(F)(F)F)cc1)[C@@H](C)CN([C@@H](C)CO)C2=O	-0.0327% (inactive)
C[C@H](CO)N1C[C@H](C)[C@H](CN(C)S(C)(=O)=O)Oc2ccc(NC(=O)CCCN(C)C)cc2C1=O	0.789% (inactive)
C[C@H](CO)N1C[C@H](C)[C@H](CN(C)CC2CCCCC2)Oc2ccc(NC(=O)CCCCCC(=O)Nc3ccccc3N)cc2CC1=O	-0.694% (inactive)
Cc1cccc(NC(=O)CSc2nc3c(cc2C#N)CCCCC3)c1	-3.01% (inactive)
O=C(CSc1nnc(-c2ccccc2)c(-c2ccccc2)n1)Nc1ccccc1	1.51% (inactive)
C[C@H]1CN([C@@H](C)CO)C(=O)c2cc(NC(=O)Cn3cnnn3)ccc2O[C@@H]1CN(C)CC1CCCCC1	1.73% (inactive)
CCCC1CCC(c2ccc(OC(=O)c3ccco3)cc2)CC1 (stereo not given)	-0.337% (inactive)
CC(=O)c1c(C)nn(CC(O)COc2ccc3cc(Br)ccc3c2)c1C (stereo not given)	-6.98% (inactive)
O=C(Nc1ccc(C(=O)OCc2cccc(C(=O)c3ccccc3)c2)cc1)c1ccccc1	-0.837% (inactive)
O=C(CSc1n[nH]c(-c2ccncc2)n1)Nc1ccccc1F	2.95% (inactive)
Cc1ccc(NC(=O)CN2C(=O)/C(=C\c3ccccc3)SC2=S)cc1	1.06% (inactive)
COC(=O)C1=C(C)NC2=C(C(=O)CC(C)(C)C2)C1c1ccncc1 (stereo not given)	-0.541% (inactive)
C[C@@H]1CN([C@@H](C)CO)C(=O)c2cccc(NS(=O)(=O)c3cccs3)c2O[C@@H]1CN(C)CC1CC1	1.15% (inactive)
C[C@@H]1CN([C@H](C)CO)C(=O)c2cccc(NC(=O)Nc3ccccc3)c2O[C@H]1CN(C)S(C)(=O)=O	0.424% (inactive)
C[C@H]1CN([C@@H](C)CO)C(=O)Cc2cc(NC(=O)Nc3cccc4ccccc34)ccc2O[C@@H]1CN(C)S(=O)(=O)c1cn(C)cn1	-0.329% (inactive)
CC(C)Cc1ccc(/C=C/C(=O)N2CCCC2)cc1	-1.3% (inactive)
C[C@H]1CN([C@@H](C)CO)C(=O)c2cccc(NC(=O)C3CC3)c2O[C@@H]1CN(C)S(=O)(=O)c1ccc(F)cc1	-0.218% (inactive)
COc1ccc(CN(C)C[C@H]2Oc3c(NS(=O)(=O)c4ccc(C)cc4)cccc3C(=O)N([C@@H](C)CO)C[C@@H]2C)cc1	-1.26% (inactive)
COc1ccc(CN(C)C[C@@H]2Oc3ccc(NS(=O)(=O)c4ccc(F)cc4)cc3C(=O)N([C@@H](C)CO)C[C@@H]2C)cc1	-1.17% (inactive)
N#Cc1c(SCC(=O)Nc2ccc(F)cc2Cl)nc2c(c1C(F)(F)F)CCCCC2	0.417% (inactive)
CC(=O)NCCc1nc2cc(NC(=O)c3ccccc3)ccc2n1C	2.35% (inactive)
